# Measured values published in PubChem BioAssay (NCATS).
# Results filed as inconclusive are left out. A call without a number means that no potency is given here. Active and inactive are the calls of the source. Calls come from the whole dose curve; as a rule, active = well fitted inhibition curve with a large enough effect; inconclusive = small, poorly fitted or top-dose-only effect; inactive = flat fitted curve, though single readings scatter.
# Experiment: qHTS for Inhibitors of Plasmodium falciparum (7G8) proliferation (AID 504316); note: nearly all actives have a fitted effect of over 65% in size
# Conditions: P. falciparum 7G8 in erythrocytes, SYBR Green DNA, 72 h; series mostly up to 6.7 µM
# Description: Plasmodium falciparum is a virulent malarial parasite that kills 1-2 million people worldwide each year. Malaria not only inflicts tremendous suffering and morbidity on the human population, but has dramatically influenced the course of civilization with profound sociological and economic implications (Shah, S. 2010). Transmitted by mosquitoes, the sporozoite form of the parasite enters the blood stream to infect hepatocytes, where they become merozoites that infect red blood cells (erythrocytes). Within erythrocytes, merozoites begin a […] cycle of growth and division, after which the parasite is released to infect new red blood cells. Gametocytes, which form within erythrocytes as well, circulate in the bloodstream and are ingested by the mosquito, thereby completing the life cycle (see CDC website). To profile malarial lines for differential chemical responses and to identify inhibitors of malarial growth, an assay that measures P. falciparum growth and replication within erythrocytes was employed. This assay uses a DNA binding fluorescent dye (SYBR Green) to detect parasite DNA following cell lysis. Because mature erythrocytes lack DNA, only Plasmodium-derived DNA is detected. The P. falciparum line cp250, derived from a malarial isolate from Cambodia, (Mu, J., et al. 2010) was added to the panel of lines, Dd2, HB3, 7G8 and GB4 in this study. Laboratory of Assay Development and Screening Technology [ADST] and NIH Chemical Genomics Center [NCGC] Boston University, Chemistry Department, Center for Chemical Methodology and Library Development [CMLD-BU] NIH National Institute of Allergy and Infectious Diseases [NIAID]
# ADST Assay Protocol Summary: The 1536-well SYBR Green viability assay was based on the method of Bennett et al (2004) and described previously in 1536-well format (Yuan J., et al. 2009). For screening 3 ul culture medium was dispensed into 1536 well black clear bottom plates (Aurora Biotechnologies) using a Multidrop Combi (Thermo Fisher Scientific Inc.), 23 nL compounds in DMSO were added by a pin transfer (Cleveland, P.H. and Koutz, P.J, 2005) using a pin tool-based delivery system (Kalypsys), and 5 ul of erythrocytes infected with P. falciparum one of five lines (cp250, Dd2, HB3, 7G8 or GB4, 0.3% parasitemia, 2.5% hematocrit final concentration) were added. The plates were incubated at 37C in a humidified incubator in 5% CO2 for 72 h, and 2 ul lysis buffer (20 mM Tris HCl, 10 mM EDTA, 0.16% saponin, 1.6% triton X, 10X SYBR Green I (supplied as 10,000X final concentration by Invitrogen) was added to each well. The plates were mixed for 25 sec with gentle shaking and incubated overnight at room temperature in the dark. The following morning, fluorescence intensity at 485(14) nm excitation and 535(25) nm emission wavelengths was measured on an EnVision (Perkin Elmer) plate reader. Plate reads were normalized relative to the control inhibitor (0.29 uM artemisinin) and vehicle (DMSO) wells present on each plate and then corrected by an algorithm using vehicle-only control plates at the beginning and end of the compound plate stack. References Shah, S. (2010). The Fever: how malaria has ruled humankind for 500,000 years. New York, Sarah Crichton Books. CDC web site, http://www.cdc.gov/malaria/about/biology/index.html Mu, J., Myers, R.A., Jiang, H., Liu, S., Ricklefs, S., Waisberg, M., Chotivanich, K., Wilairatana, P., Krudsood, S., White, N.J., et Plasmodium falciparum genome-wide scans for positive selection, recombination hot spots and resistance to antimalarial drugs Nature Genetics 2010, 42, pp 268-271 Bennett TN, Paguio, M., Gligorijevic, B., Seudieu, C., Kosar, A. D., Davidson, E., and Roepe, P. D. Novel, rapid, and inexpensive cell-based quantification of antimalarial drug efficacy Antimicrobial Agents Chemother. 2004, 48(5): pp 1807-10 Yuan J, Johnson RL, Huang RL, Wichterman J, Jiang HY, Hayton K, Fidock DA, Wellems TE, Inglese J, Austin CP, Su XZ. […]
# Potency is the fitted concentration of half-maximal effect.
row,Structure (SMILES),Potency
1,COC(=O)N[C@H](C(C(=O)OC)=C(C)NCc1ccccc1)c1ccc(Cl)cc1,inactive
2,COC1=CC2C(=O)C(C1=O)[C@H](c1ccccc1)[C@H]2C (stereo not given in full),inactive
3,COC(=O)N[C@@H](c1cccc(C)c1)[C@@H](C)[N+](=O)[O-],inactive
4,COc1ccc(O[C@H]2C=C[C@@H](c3ccccc3)O[C@H]2CON=C2[C@H]3CCn4c(=O)n(-c5ccccc5)c(=O)n4[C@@H]3[C@H](O)[C@@H]3O[C@H]23)cc1,inactive
5,CCCNC(=O)OC[C@H]1O[C@H](CCON=C2c3cc(OC)ccc3O[C@H](c3cccc(OC)c3)[C@H]2O)C=C[C@H]1Oc1ccc(OC)cc1,1690 nM (active)
6,COC1=C[C@H](C(=O)NCc2ccccn2)[C@@]2(C)Cc3ccccc3[C@@H]2CC1=O,inactive
7,O=C1C2=C(C(=O)c3ccccc31)[C@H]1O[C@](c3ccsc3)(Cc3ccccc31)O2,1900 nM (active)
8,CC(CCC(=O)OC[C@H]1O[C@H](C#Cc2ccccc2)C=C[C@H]1Oc1ccc(C)cc1)=NO[C@H](C)c1cn([C@@H]2COC[C@@H]2O)nn1,inactive
9,CCCCc1cc2c(cn1)=C(OC(=O)CCC(=O)OC)C(C)(OC(=O)CC)C(=O)C=2 (stereo not given),1690 nM (active)
10,CC1(OC(=O)CCc2ccccc2)C(=O)C=C2C=C(C3CC3)OC=C2C1=O (stereo not given),inactive
11,CC1(OC(=O)C2CCCC2)C(=O)C=C2C=C(c3ccc(C#N)cc3)OC=C2C1=O (stereo not given),inactive
12,CC1(OC(=O)C2CCCC2)C(=O)C=C2C=C3CCCCN3C=C2C1=O (stereo not given),inactive
13,COc1ccc(-c2nc3c(c4c2C[C@H](c2ccccc2)OC4)CN(C(=O)Nc2cccc(C#N)c2)CC3)c(C)c1,inactive
14,COc1ccc(C(=O)CC(=O)c2c(O)cc(OC)cc2OC)cc1,inactive
15,CC1(OC(=O)C2CCCC2)C(=O)C=C2C=C(c3ccsc3)OC=C2C1=O (stereo not given),inactive
16,COC(=O)[C@H]1O[C@@H](c2c(OC)c(OC)c(C)c(OC)c2OC)[C@H](C)[C@@H](O)[C@@H]1C,inactive
17,COc1cc(C(NC(=O)C(F)(F)F)c2cc3ccccc3o2)cc(OC)c1OC (stereo not given),inactive
18,COC(=O)CCCC1=CC2=CC(=O)C(C)(OC(=O)c3cccs3)C(=O)C2=CN1Cc1ccco1 (stereo not given),inactive
19,COC(=O)CCCC1=CC2=C(c3ccccc3)C(=O)C(C)(OC(=O)C3CCCC3)C(=O)C2=CN1CCN1CCOCC1 (stereo not given),inactive
20,O=c1n(-c2ccccc2)c(=O)n2n1CC[C@@H]1C(=NOC[C@@H](O)COCc3ccco3)[C@H]3O[C@H]3[C@@H](O)[C@H]12,inactive

row,Structure (SMILES),Potency
1,CCCCCCCc1cc2ccccc2c2c(C(=O)OC)cc(C(=O)OC)n12,inactive
2,CCOC(=O)C1=CN(CCCc2cn(Cc3ccccc3)nn2)C(=O)NC1c1ccccc1 (stereo not given),inactive
3,COc1ccc(-c2nc(-c3ccccc3)oc2NC(C)c2ccccc2)cc1 (stereo not given),inactive
4,COc1cc2c(cc1OC)[C@@H]1O[C@](c3ccsc3)(C2)Oc2cc(C)n(Cc3ccccc3)c(=O)c21,1510 nM (active)
5,CCOC(=O)CN1C(=O)NC(c2ccccc2)C(C(C)=O)=C1C (stereo not given),inactive
6,COc1ccc(-c2nc3c(c4c2C[C@H](c2ccccc2)OC4)CN(C(=O)c2cc(I)ccc2F)CC3)c(C)c1,1900 nM (active)
7,COC(=O)C(Cc1cc(Br)c(OC)c(Br)c1O)=NO,inactive
8,COC(=O)[C@H]1C[C@@]2(CC=C(C)C)C(=O)[C@@](CC=C(C)C)(C(=O)C(C(=O)c3ccccc3)=C2OC)C1(C)C,inactive
9,COC(=O)C(C(=O)OC)C1c2ccccc2C=C(C2CC2)N1C(=O)OC (stereo not given),inactive
10,C#CCCCON=C1C[C@@H](O)[C@H](O)[C@H]2[C@@H]3C(=O)N(C4CCCCC4)C(=O)[C@@H]3CC[C@H]12,inactive
11,COC(=O)C1=C(C(=O)OC)[C@@H]2N(C)c3ccccc3[C@@]23C[C@@H](C(=O)OC)N(C(=O)Nc2cccc(C#N)c2)C3=N1,inactive
12,C=CC1=C2C=C(C3CC3)N(C3CCCCC3)C=C2C(=O)C(C)(OC(=O)c2ccco2)C1=O (stereo not given),inactive
13,COC(=O)CC=C1c2ccccc2[C@@H](NC(=O)OC)[C@@H]1C,inactive
14,COC(=O)c1nnc(N[C@@H](Cc2c[nH]c3ccccc23)C(=O)OC)nc1C(=O)OC,inactive
15,COC(=O)N[C@H](CC(C)=O)c1ccc2c(c1)OCO2,inactive
16,CCOC(=O)OC[C@H]1O[C@H](c2ccc(C(C)=O)cc2)C=C[C@H]1Oc1ccc(-c2ccccc2)cc1,1510 nM (active)
17,CC1=C[C@@H](C)OC2(C1)C(=O)N(CC1CC1)c1cccc(Br)c12 (stereo not given in full),inactive
18,CCOC(=O)NN=C1C[C@@H](O)[C@@H](O)[C@@H]2[C@H]3C(=O)N(c4cccc(Oc5ccccc5)c4)C(=O)[C@@H]3CC[C@@H]12,inactive
19,C[C@@H]1C=CCCO[C@]12C(=O)N(Cc1ccc(F)cc1)c1cccc(Br)c12,inactive
20,CC#CCN1C(=O)N(C)C(c2ccccc2)C(C(=O)OC)=C1C (stereo not given),inactive
